High-throughput results (PubChem BioAssay)
CYP2C9 act – human CYP2C9 activators, primary screen, biochemical, luminescence; Cytochrome P450 2C9 (Homo sapiens), P11712; activation factor at 5 µM; hit rate 1.4% among 96,000; recombinant CYP2C9, luciferin-H conversion; stronger effect = higher value; factor 1 = untreated enzyme, 0 = blocked;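 active means activation factor of 2 or more for CYP2C9 at a 5 µM dose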;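 further: 0 = sulfaphenazole-blocked wells and 1 = vehicle-only wells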
Target sequence (P11712 whole entry, looked up): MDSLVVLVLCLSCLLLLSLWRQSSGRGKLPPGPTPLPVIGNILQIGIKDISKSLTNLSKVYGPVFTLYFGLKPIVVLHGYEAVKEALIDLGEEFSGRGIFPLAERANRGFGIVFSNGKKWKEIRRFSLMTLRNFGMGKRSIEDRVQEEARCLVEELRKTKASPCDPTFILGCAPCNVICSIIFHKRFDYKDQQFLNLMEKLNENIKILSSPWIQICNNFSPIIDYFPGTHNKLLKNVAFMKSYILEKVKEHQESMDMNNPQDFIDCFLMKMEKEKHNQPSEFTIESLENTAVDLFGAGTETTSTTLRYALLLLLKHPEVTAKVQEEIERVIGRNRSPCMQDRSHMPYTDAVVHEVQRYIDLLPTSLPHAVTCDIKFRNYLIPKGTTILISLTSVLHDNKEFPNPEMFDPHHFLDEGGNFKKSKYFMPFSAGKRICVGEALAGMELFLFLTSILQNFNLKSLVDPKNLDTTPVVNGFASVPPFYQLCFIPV
PLK1 kinase inh – human PLK1 kinase inhibitors, primary screen, biochemical, TR-FRET | Serine/threonine-protein kinase PLK1 (Homo sapiens), P53350 | recombinant PLK1 kinase, TR-FRET peptide phosphorylation | inhibition, % at 10 µM | hit rate 0.53% among 97,000 | AID 619, 2007;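 active means inhibition of 50% or more in the single-concentration screen; inactive means inhibition below 50%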;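 further: 0% = DMSO max control and 100% = H-89 dihydrochloride min control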
CYP2C19 activ – human CYP2C19 activators, primary screen, biochemical, luminescence. activation factor at 5 µM. recombinant CYP2C19, luciferin-H EGE luminescence; stronger effect = higher value; 0 = fully inhibited enzyme, 1 = untreated enzyme. 96,000 tested, under 10 active. AID 1025, 2008;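 active means activation factor of at least 2 at 5 µM in the primary screen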;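 further: 0 = wells with 2.5 mM tranylcypromine and 1 = vehicle-only wells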
CYP2C9 inh – blockers of cytochrome P450 2C9 activity – biochemical, luminescence, ADME assay, primary screen | P11712 | CYP2C9 Supersomes, luciferin-H conversion | inhibition, % at 5 µM | hit rate 20% among 96,000 | AID 777, 2007;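 active means blocking of liver enzyme CYP2C9 beyond about 50% at 5 µM, limit read from the data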
CYP2C19 inhib – blockers of cytochrome P450 2C19 activity – biochemical, luminescence, ADME assay, primary screen | CYP2C19 Supersomes, luciferin-H EGE luminescence, 30 min | hit rate 21% among 96,000 | inhibition, % at 5 µM | P33261 | AID 778, 2007;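 active means CYP2C19 inhibition above a set limit at 5 µM in the primary screen, cut at about 50% in these data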;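 further: plate controls were negative control wells for no effect and 2.5 mM tranylcypromine positive control for full effect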
Plk1 PBD FP – Plk1 polo box domain binding inhibitors, primary screen, biochemical, fluorescence polarization. inhibition, %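 (tested at about 20 µM)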. AID 693, 2007. Plk1 PBD phosphopeptide binding. hit rate 0.13% among 97,000; in the data active means inhibition above about 34%, passing the limit was not always enough
Starred values were filed as active, the others as inactive. Compounds with a hit are over-represented: about 28% of the library has one in this group of screens.

Screening Cc1ccc(CNC(=O)CCc2nc3ccccc3c(=O)[nH]2)cc1 returned CYP2C9 act 0.9, CYP2C19 activ 1, CYP2C9 inh 6 and CYP2C19 inhib -2.
Screening CC1CCCC(N2CCN(C(=O)c3cccc(F)c3)CC2)C1 (stereo not given) returned CYP2C9 act 0.6, PLK1 kinase inh -4, CYP2C19 activ 0.1, CYP2C9 inh 42, CYP2C19 inhib 89* and Plk1 PBD FP -7.
Screening Cn1c(=O)c2c(nc(N3CCCCCC3)n2Cc2cccc3ccccc23)n(C)c1=O returned CYP2C9 act 0.1, CYP2C19 activ 0.2, CYP2C9 inh 90* and CYP2C19 inhib 76*.
For COc1ccc(OC)c(NC(=O)C2CCN(S(C)(=O)=O)CC2)c1 the results were CYP2C9 act 1.2, PLK1 kinase inh -10, CYP2C19 activ 1, CYP2C9 inh -23, CYP2C19 inhib -2 and Plk1 PBD FP 8.
For CCOC(=O)c1c(N)nn(C(=O)CC)c1-c1ccccc1 the results were PLK1 kinase inh 7 and Plk1 PBD FP -9.
For COc1ccccc1NC(=O)c1oc2ccccc2c1NC(=O)c1cc(OC)c(OC)c(OC)c1 the results were PLK1 kinase inh -112 and Plk1 PBD FP 5.
Screening Cc1ccccc1-n1c(Cc2cccs2)n[nH]c1=S returned CYP2C9 act 1, PLK1 kinase inh -20, CYP2C19 activ 0.8, CYP2C9 inh -5, CYP2C19 inhib 19 and Plk1 PBD FP -14.
C=CCn1c(SCC(=O)Nc2nccs2)nnc1-c1cc2cccc(OC)c2o1 was read as CYP2C9 act 1.7, PLK1 kinase inh 2, CYP2C19 activ 0.9, CYP2C9 inh -73, CYP2C19 inhib 9 and Plk1 PBD FP -15.
Screening COc1ccc(OC)c(NC(=O)c2ccc(CN3CCOCC3)cc2)c1 returned CYP2C9 act 2*, CYP2C19 activ 0.8, CYP2C9 inh -96 and CYP2C19 inhib 21.
`COc1ccc(CC(=O)Nc2ccc3c(c2)CCC3)cc1OC` gave CYP2C9 act 1.3, PLK1 kinase inh -12, CYP2C19 activ 0.2, CYP2C9 inh -35, CYP2C19 inhib 81* and Plk1 PBD FP -7.
Cc1cccc(C)c1NC(=O)Cn1nc(-c2ccccc2)nc1-c1ccccc1 was read as CYP2C9 act 0.3, PLK1 kinase inh -9, CYP2C19 activ 0.6, CYP2C9 inh 66*, CYP2C19 inhib 41 and Plk1 PBD FP 25.
O=S(=O)(c1ccc2c(c1)OCCO2)N(Cc1ccc(F)cc1)Cc1nnc(-c2cccs2)o1 was read as CYP2C9 act 0.1, PLK1 kinase inh -10, CYP2C19 activ 0.7, CYP2C9 inh 87*, CYP2C19 inhib 33 and Plk1 PBD FP -9.
For Cc1cccc(CC(=O)OCn2nnc3ccccc3c2=O)c1 the results were CYP2C9 act 1.1, PLK1 kinase inh 1, CYP2C19 activ 0.7, CYP2C9 inh -10, CYP2C19 inhib 33 and Plk1 PBD FP 19.
Cc1ccc(N(C(=O)Cn2nnc3ccccc32)C(C(=O)NCc2ccco2)c2cccnc2)cc1 (stereo not given) was read as CYP2C9 act 0.9, PLK1 kinase inh -7, CYP2C19 activ 0.3, CYP2C9 inh 6, CYP2C19 inhib 65* and Plk1 PBD FP 4.
Screening CCc1ccc2c(c1)[C@]1(C(=O)N2)[C@@H]2C(=O)N(Cc3ccccc3)C(=O)[C@@H]2[C@@H]2CCCN21 returned CYP2C9 act 0.3, PLK1 kinase inh 4, CYP2C19 activ 0.3, CYP2C9 inh 68*, CYP2C19 inhib 75* and Plk1 PBD FP -17.
`O=C(Nc1ccccc1Cc1ccccc1)C1CC(=O)N(c2ccc3c(c2)OCCO3)C1` (stereo not given) gave CYP2C9 act 0.2, PLK1 kinase inh 6, CYP2C19 activ 0.4, CYP2C9 inh 76*, CYP2C19 inhib 64* and Plk1 PBD FP 16.
Screening Clc1ccc(OCCCn2cncn2)cc1Cl returned CYP2C9 act 0.1, PLK1 kinase inh -8, CYP2C19 activ 0, CYP2C9 inh 92*, CYP2C19 inhib 99* and Plk1 PBD FP -12.
